Measurements taken from ChEMBL document CHEMBL3988442, “University of Dundee, Small-Polar-MMV Screening Library” (2021).
About 13,000 (27%) of roughly 48,000 compounds showed an effect of 50% or more. Some of the results follow.

These compounds were tested on Wolbachia pipientis (assay: Anti-Wolbachia Cell-Based Screen). Settings: 5 µM.
Format: functional
Design: scale not given: in the data most compounds retested in dose-response had high values
For `COC(=O)CN1N=C(C(=O)N2CCCC2)S(=O)(=O)c2ccccc21`, the “Percent Effect” value was 18.69%. For `CNC(=O)[C@H]1C[C@@H]2CN(S(=O)(=O)c3cccc(C)c3)C[C@@H]2N1C.O=C(O)C(F)(F)F`, the “Percent Effect” value was -8.978%. For `O=C(NCCc1cccs1)[C@]12COC[C@H]1CN(C1CCOCC1)C2.O=C(O)C(F)(F)F`, the “Percent Effect” value was -30.21%. For `Cc1nc(CN2CCCC(N(C)Cc3nc(C)c(C)o3)C2)no1` (centres undefined), the “Percent Effect” value was -3.907%. With `Cc1ccsc1C(=O)N1CC2CC1(C(=O)NCc1ccco1)C2` the “Percent Effect” value was -21.25%. With `CC(c1nc(C2CC2)no1)N1CCN(Cc2ccccc2)CC1` (centres undefined) the “Percent Effect” value was 7.857%. For `CCOc1ccc(CC(CNC(=O)c2ccoc2)C(N)=O)cc1` (centres undefined), the “Percent Effect” value was 0.9555%. With `CCCNC(=O)c1cc2c(c3ccccc3n2C)n1C(=O)N(C)C` the “Percent Effect” value was -57.33%. `Cn1cc(CNC(=O)Nc2ccc(S(=O)(=O)C(F)F)cc2)cn1` was tested, and the “Percent Effect” value was -23.54%. With `Cc1cnn(CC2CCCN2C(=O)CCc2c(C)nc(C)[nH]c2=O)c1` (centres undefined) the “Percent Effect” value was 112.3%. With `CNS(=O)(=O)CCNC(=O)c1coc(COc2ccc(F)cc2)n1` the “Percent Effect” value was -18.85%. With `CC(C)=CCN1CCN(C(C)c2cccnc2)CC1` (centres undefined) the “Percent Effect” value was 2.838%. In the case of `COc1cccc([C@H]2CN(C(=O)c3noc4c3CCCC4)C[C@@H]2N)c1`, the “Percent Effect” value is reported as -1.914%. In the case of `c1cncc(CN2CCC(c3csc4nccn34)CC2)c1`, the “Percent Effect” value is reported as 140.6%. In the case of `Cc1ncc(CN(Cc2ccccn2)Cc2ccccc2Cl)n1C.O=C(O)CC(O)(CC(=O)O)C(=O)O`, the “Percent Effect” value is reported as 124.9%. For `CN(C)Cc1ccc(C2CCCCN2C(=O)c2cc(C3CC3)n[nH]2)cc1` (centres undefined), the “Percent Effect” value was 2.856%. In the case of `O=C(C1CCOCC1)N1CC[C@H](O)[C@@H]1Cc1cccnc1`, the “Percent Effect” value is reported as 108.8%. For `Cc1cc(-c2nc(-c3cccc(CN4CCOCC4)c3)no2)no1`, the “Percent Effect” value was -11.24%. `CC(=O)NCCNC(=O)Nc1cccc(Cl)c1SC(F)F` was tested, and the “Percent Effect” value was -0.5749%. `Cc1cc(CN2CCOC(C)(C(=O)N3CCOCC3)C2)no1` (centres undefined) was tested, and the “Percent Effect” value was 109.8%. With `Cc1c(Cl)cccc1NC(=O)N1CCC2(CC1)NC(=O)CC2C(=O)O` (centres undefined) the “Percent Effect” value was -2.177%. With `N#Cc1cccc(OCCN2CCC(C(=O)N3CCOCC3)CC2)c1` the “Percent Effect” value was -12.33%. With `Cc1ccc(-c2nc(CNC3CCc4ncnn4C3)co2)cc1` (centres undefined) the “Percent Effect” value was 77.78%. With `CCC1CN(C(=O)c2ccc(=O)[nH]n2)CCC(=O)N1Cc1ccccc1` (centres undefined) the “Percent Effect” value was 3.625%. With `Cc1oc(-c2ccc(F)cc2)nc1CN1CCOCS1(=O)=O` the “Percent Effect” value was 1.059%. With `COC1CCN(C(=O)CCn2ccc(=O)[nH]c2=O)CC1` the “Percent Effect” value was -8.705%. With `Nc1ccc(C(=O)N2CCCC(c3nccn3Cc3cscn3)C2)cn1` (centres undefined) the “Percent Effect” value was -28.34%. For `O=S(=O)(c1ccccc1F)N1CCCCC1c1cc[nH]n1` (centres undefined), the “Percent Effect” value was 126.5%. For `O=C(O)C(F)(F)F.c1cc(CN2C[C@H](OCC3CCOCC3)[C@H]3COC[C@H]32)cs1`, the “Percent Effect” value was 93.96%. In the case of `COCCn1cc(CC(=O)Nc2nc3c(s2)CCC3)c2ccccc21`, the “Percent Effect” value is reported as 108.7%. In the case of `CC(C)(C)N1CCCN(C(=O)c2csc(S(N)(=O)=O)c2)CC1`, the “Percent Effect” value is reported as 4.518%. For `O=C(NCC1CC1)C1CCC2(CN(C(=O)c3ccno3)C2)O1` (centres undefined), the “Percent Effect” value was -9.78%. `CS(=O)(=O)N1CCC(C(=O)N2CCOc3ccccc32)CC1` was tested, and the “Percent Effect” value was 5.703%. With `O=C(NCc1cc2n(n1)CCCNC2)C1(c2ccc(Cl)cc2)CCC1` the “Percent Effect” value was 14.56%. `COCC(=O)NC1CCCN(c2ccc(C)cc2)C1=O` (centres undefined) was tested, and the “Percent Effect” value was 11.31%. With `CCCNc1ncc(CN2CCC3(CC2)CNC(=O)C3)cn1` the “Percent Effect” value was -5.134%. For `COCc1cc(N(C)Cc2ncnn2C)nc(C(C)(C)C)n1`, the “Percent Effect” value was -13.36%. For `CCc1nnc(N2C[C@@H](CN(C)CCO)[C@@H](CO)C2)s1`, the “Percent Effect” value was -3.241%. With `CN1CC2(CCCN(Cc3ccccc3OCC(=O)O)C2)OC1=O` (centres undefined) the “Percent Effect” value was 0.6132%. For `Cc1ccc(C(=O)N2CCC[C@@H]2Cn2nnc3c(O)nc(C)nc32)cc1`, the “Percent Effect” value was 116%. With `Cc1nc(CN2CCN(C)C(=O)C23CCN(C(C)C)CC3)cs1.O=C(O)C(F)(F)F` the “Percent Effect” value was 114.4%. For `Cc1nsc(N2CCN(Cc3cccc(F)c3)CC2)n1`, the “Percent Effect” value was -33.99%. For `COc1cccc(CN2C[C@@H]3CC[C@@](O)(c4ccccn4)[C@@H]3C2)c1OC.O=C(O)CC(O)(CC(=O)O)C(=O)O`, the “Percent Effect” value was 115.9%. In the case of `Cn1cc(C(=O)N2CC[C@@H]3[C@@H]2CCN3c2ncc(F)cn2)cn1.O=C(O)C(F)(F)F`, the “Percent Effect” value is reported as 3.256%. For `COCCN1CCC(c2nc3c([nH]2)CC(C)(C)CNC3=O)CC1`, the “Percent Effect” value was -9.725%. With `CCc1cc(C(=O)NCC2CCN(Cc3cccc(C)n3)C2)on1` (centres undefined) the “Percent Effect” value was 1.32%. In the case of `O=C(O)[C@@H]1CN(Cc2nc3ncccn3n2)C[C@H]1c1cccc(F)c1`, the “Percent Effect” value is reported as 4.961%. `Cc1cc(NC(=O)CCN(CC2CCOC2)C2CC2)no1` (centres undefined) was tested, and the “Percent Effect” value was 14.41%. `CC(C)NC(=O)Nc1ccc2c(c1)ncn2CC(=O)NCCN(C)C` was tested, and the “Percent Effect” value was 117%. With `Cc1ncnc(NCCCN2CCCCC2CO)c1C` (centres undefined) the “Percent Effect” value was 93.53%. In the case of `Cn1cccc1C(=O)NC[C@H]1C[C@@H]2CN(C(=O)c3ccco3)C[C@@H]2O1`, the “Percent Effect” value is reported as 102.1%. `O=C(O)C(F)(F)F.O=C(c1cnccn1)N1CCOC2(CCCN(c3ncccc3F)C2)C1` (centres undefined) was tested, and the “Percent Effect” value was 105%. For `Cc1cnn(C2CN(Cc3nnc(Cc4ccccc4)o3)C2)c1`, the “Percent Effect” value was -8.725%. `O=C(c1ccn(-c2cccc(F)c2)n1)N1CCN(CCO)CC1` was tested, and the “Percent Effect” value was -27.1%. With `O=C(O)C(F)(F)F.O=C(O)C(F)(F)F.c1csc(CN2C[C@@H]3OCCN(CC4CCCO4)[C@@H]3C2)c1` (some centres undefined) the “Percent Effect” value was -7.067%. With `Cc1ccc(CNCC2Cn3nnc(-c4cccc(F)c4)c3CO2)o1.O=C(O)C(F)(F)F` (centres undefined) the “Percent Effect” value was -4.594%. With `C=C(C)CN1CCC(NC(=O)Nc2cc(C(N)=O)ccc2OC)CC1` the “Percent Effect” value was -10.13%. For `Cc1sc(-c2ccco2)nc1C(=O)NCC1CCOC1` (centres undefined), the “Percent Effect” value was 3.177%. `Cc1noc(C(C)C)c1C(=O)NCc1ccc2c(c1)OCCO2` was tested, and the “Percent Effect” value was 83.78%. For `COCCN1C[C@H]2CN(C(=O)c3ccno3)CCN2C1=O`, the “Percent Effect” value was 3.514%. For `CC(CN1CCOCC1)OC(=O)c1cccc2cn[nH]c12` (centres undefined), the “Percent Effect” value was -3.971%. For `CC(=O)N1CCCC(C(=O)N2CCC(=Cc3cccc(F)c3)CC2)C1` (centres undefined), the “Percent Effect” value was 11.44%. For `CC[C@@H](C)[C@@H](N)C(=O)Nc1cccc(-c2cnc(NCCO)nc2)c1`, the “Percent Effect” value was 122.5%. In the case of `CCC(CNC(=O)CNC(C)=O)Oc1cccc(F)c1` (centres undefined), the “Percent Effect” value is reported as -13.27%. `CC(=O)Nc1cccc2c1ccn2CC(=O)NC(C)C` was tested, and the “Percent Effect” value was 119.7%. In the case of `CCCC(=O)Nc1ccc(CC(=O)N(CC)CC2CCCCO2)cc1` (centres undefined), the “Percent Effect” value is reported as -7.616%. For `COCCNS(=O)(=O)c1cccc2c1CN(C(=O)c1ccccc1)CC2`, the “Percent Effect” value was 14.65%. In the case of `CCn1ncnc1CN1CCC(CNC(=O)c2cccc(C)c2)C1` (centres undefined), the “Percent Effect” value is reported as 94.27%. `COc1cccc(N2CC3(CCN(c4cc(OC)ncn4)C3)CC2=O)c1` (centres undefined) was tested, and the “Percent Effect” value was -36.15%. In the case of `O=C(NC1CCCC1)O[C@H]1COCCN(c2nc3ccccc3o2)C1`, the “Percent Effect” value is reported as -4.12%. `CN(Cc1ccoc1)C(=O)CN1C(=O)OC(C)(C)C1=O` was tested, and the “Percent Effect” value was -7.956%. With `CC(C)(C)c1nc(CN2CCCC2c2nnc3ccccn23)no1` (centres undefined) the “Percent Effect” value was 104.6%. `O=C(NCC1CC1)C1CCC2(CCN(C(=O)c3ccoc3)CC2)O1` (centres undefined) was tested, and the “Percent Effect” value was 90.09%. `CCn1cc(CNc2ccc3nccnc3c2)cn1` was tested, and the “Percent Effect” value was 0.1341%. With `Cc1cccc(CN2C[C@@H]3CN(C(=O)C4CCOC4)C[C@@H]3C2=O)c1` (some centres undefined) the “Percent Effect” value was 100.9%. With `CN1CCC(c2cc(C(F)(F)F)n3ccnc3n2)CC1` the “Percent Effect” value was 137.1%. For `CCOC(=O)CN1CCC(C(=O)c2cc(F)ccc2F)CC1`, the “Percent Effect” value was -15.3%. For `Cn1cccc1C(=O)N1CCCC2(CCCN2S(C)(=O)=O)C1` (centres undefined), the “Percent Effect” value was 2.477%. `CC(C)c1ncc(CN2CCCC2c2[nH]ncc2C(=O)N(C)C)cn1` (centres undefined) was tested, and the “Percent Effect” value was 138.1%. `Cc1cc(C)n(CCNCc2cc(-c3ccc(F)cc3)c[nH]c2=O)n1` was tested, and the “Percent Effect” value was 135.5%. For `Cn1cnnc1C1CCCN(C(=O)c2cc(Cl)c3c(c2)OCO3)C1` (centres undefined), the “Percent Effect” value was -3.548%. In the case of `CO[C@H]1[C@@H]2CC[C@H]1CN(c1nc(C)nc3ccsc13)C2`, the “Percent Effect” value is reported as 116.9%. `CCc1nc(CCNC(=O)C2CC2)sc1C` was tested, and the “Percent Effect” value was -12.51%. `COCCN1CCC12CCN(C(=O)c1ccsc1)CC2.O=C(O)C(F)(F)F` was tested, and the “Percent Effect” value was -8.3%. With `CCN1N=C(C(=O)N2CCCC(c3nc(C)c(C)s3)C2)CCC1=O` (centres undefined) the “Percent Effect” value was 92.25%. With `Clc1ccc(N2CCC(C3CCN(Cc4cccnc4)CC3)C2)nc1` (centres undefined) the “Percent Effect” value was 4.175%. `Cc1ccccc1C(C)(C)CNC(=O)CCSc1nnnn1C` was tested, and the “Percent Effect” value was -6.777%. With `Cn1ncc(C(=O)OCC2CC(=O)N(c3ccccc3)C2)c1C(F)F` (centres undefined) the “Percent Effect” value was -5.382%. For `O=C(O)c1cc(NS(=O)(=O)c2cccc(Cl)c2F)ccc1Cl`, the “Percent Effect” value was -8.503%. In the case of `c1ccc(-c2nc3c(c(NCCc4c[nH]cn4)n2)CCNC3)cc1`, the “Percent Effect” value is reported as 7.707%. With `CC(C)c1nc2c(n1C)CCN(CCc1ccccn1)C2` the “Percent Effect” value was 5.197%. With `CCc1nc(CN2CCCN(C(=O)CCSC)CC2)cs1` the “Percent Effect” value was -7.739%. In the case of `Cc1cc(S(=O)(=O)N2CCCc3cc(F)cc(F)c32)sc1C(=O)O`, the “Percent Effect” value is reported as 6.843%. `Cc1ccc(CNC(=O)c2nc3c(o2)CN(c2ncccn2)C3)o1` was tested, and the “Percent Effect” value was -19.04%. For `CNc1nc(C)c(C(=O)N2CCCCC2CCN2CCOCC2)s1` (centres undefined), the “Percent Effect” value was -13.11%. With `CS(=O)(=O)N1CCOCC12CCN(c1nncs1)CC2` the “Percent Effect” value was 4.354%. In the case of `CC(C)n1cc(C(=O)NCCN(C)C)c2n[nH]c(=O)c-2c1`, the “Percent Effect” value is reported as 115.3%. In the case of `CCCNC(=O)CCNC(=O)c1ccccc1N1CCOCC1`, the “Percent Effect” value is reported as 6.654%. With `Cc1cc(N2CCC3(CCCN(C4CCOCC4)C3=O)C2)ccn1` (centres undefined) the “Percent Effect” value was 118.2%. `CC(C)(O)CCc1cccc(C(=O)NCC2COCCO2)c1` (centres undefined) was tested, and the “Percent Effect” value was 5.622%. `Cc1ccccc1Oc1ncccc1CNC(=O)Cn1cccnc1=O` was tested, and the “Percent Effect” value was -3.943%. In the case of `CCN(CCn1cccn1)Cc1nc(-c2ccccc2F)oc1C`, the “Percent Effect” value is reported as 1.604%. In the case of `CC(C)n1ccnc1C1CCN(C(=O)N2CCCC2)CC1`, the “Percent Effect” value is reported as -25.38%. `Nc1cc(C(=O)N2CCOC(Cc3cccc(C(F)(F)F)c3)C2)ccn1` (centres undefined) was tested, and the “Percent Effect” value was -0.1683%.
